Laboratory results: PubChem BioAssay AID1159580 (chemical genetic matrix, 2015)
The whole screen tested about 5,500 compounds, of which about 2,000 (36%) were called active. About 18% were inconclusive and are not listed. Cut-off read from the data, not from the text of the source: active = normalized growth mostly below about 0.91 (no sharp cut-off); inconclusive = no clear call, values can overlap the other calls; inactive = mostly above about 0.92. The list shows a part of the results.

Assay: chemical genetic growth profiling, strain panel (AID 1159580);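 note: tested at 20 µM; growth read once vehicle control cultures reached saturation at 30 °C; 1 = growth at the plate median or of vehicle wells; lower values mean less growth of the strain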
Settings: S. cerevisiae deletion strains, growth OD

Measured: normalized growth

COP(=S)(OC)Oc1ccc(SC)c(C)c1
inactive: locus YAL013W, strain DEP1, stronger effect = lower value 1 | locus YAL021C, strain ccr4, stronger effect = lower value 1.07 | locus YAL026C, strain drs2, stronger effect = lower value 0.984 | locus YAL030W, strain snc1, stronger effect = lower value 1 | locus YBL061C, strain skt5, stronger effect = lower value 0.981 | locus YBR021W, strain FUR4, stronger effect = lower value 0.98 | locus YBR023C, strain chs3, stronger effect = lower value 0.973 | locus YBR171W, strain sec66, stronger effect = lower value 0.992 | locus YBR229C, strain ROT2, stronger effect = lower value 1.02 | locus YBR231C, strain swc5, stronger effect = lower value 1.03 | locus YBR279W, strain paf1, stronger effect = lower value 1.01 | locus YCL011C, strain gbp2, stronger effect = lower value 0.955 | locus YCL016C, strain dcc1, stronger effect = lower value 0.954 | locus YCL029C, strain bik1, stronger effect = lower value 0.988 | locus YCL069W, strain vba3, stronger effect = lower value 0.981 | locus YCR088W, strain abp1, stronger effect = lower value 1 | locus YDL005C, strain med2, stronger effect = lower value 1.01 | locus YDL035C, strain GPR1, stronger effect = lower value 1.01 | locus YDL040C, strain nat1, stronger effect = lower value 1 | locus YDL074C, strain BRE1, stronger effect = lower value 1.01 | locus YDL101C, strain DUN1, stronger effect = lower value 1.03 | locus YDL134C, strain PPH21, stronger effect = lower value 1.02 | locus YDL185W, strain tfp1, stronger effect = lower value 0.986 | locus YDL192W, strain arf1, stronger effect = lower value 0.989 | locus YDR001C, strain nth1, stronger effect = lower value 0.999 | locus YDR069C, strain doa4, stronger effect = lower value 1.02 | locus YDR101C, strain arx1, stronger effect = lower value 0.988 | locus YDR137W, strain rgp1, stronger effect = lower value 0.94 | locus YDR150W, strain NUM1, stronger effect = lower value 1.02 | locus YDR159W, strain sac3, stronger effect = lower value 0.919 | locus YDR162C, strain NBP2, stronger effect = lower value 1.01 | locus YDR297W, strain sur2, stronger effect = lower value 1.01 | locus YDR318W, strain mcm21, stronger effect = lower value 0.99 | locus YDR334W, strain swr1, stronger effect = lower value 1.01 | locus YDR335W, strain msn5, stronger effect = lower value 1.01 | locus YDR388W, stronger effect = lower value 0.991 | locus YDR392W, strain spt3, stronger effect = lower value 0.766 | locus YDR502C, strain sam2, stronger effect = lower value 1 | locus YEL003W, strain gim4, stronger effect = lower value 1 | locus YEL037C, strain rad23, stronger effect = lower value 1 | locus YEL061C, strain CIN8 (second series), stronger effect = lower value 1 | locus YEL061C, strain CIN8, stronger effect = lower value 1.01 | locus YER015W, strain faa2, stronger effect = lower value 0.995 | locus YER016W, strain bim1, stronger effect = lower value 0.978 | locus YER110C, stronger effect = lower value 0.986 | locus YER111C, strain swi4, stronger effect = lower value 1.01 | locus YER155C, strain BEM2 (second series), stronger effect = lower value 0.951 | locus YER155C, strain BEM2, stronger effect = lower value 1.02 | locus YER167W, strain BCK2, stronger effect = lower value 1 | locus YFR010W, strain ubp6, stronger effect = lower value 1.03 | locus YGL078C, strain dbp3, stronger effect = lower value 0.981 | locus YGL086W, strain mad1, stronger effect = lower value 0.991 | locus YGL167C, strain pmr1, stronger effect = lower value 0.993 | locus YGL173C, strain kem1, stronger effect = lower value 0.988 | locus YGL227W, strain vid30, stronger effect = lower value 1.01 | locus YGL240W, strain doc1, stronger effect = lower value 0.989 | locus YGL248W, strain PDE1, stronger effect = lower value 1.03 | locus YGL253W, strain hxk2, stronger effect = lower value 0.955 | locus YGR078C, strain PAC10, stronger effect = lower value 0.999 | locus YGR135W, strain pre9, stronger effect = lower value 0.987 | locus YGR229C, strain SMI1, stronger effect = lower value 0.984 | locus YGR252W, strain gcn5, stronger effect = lower value 0.922 | locus YHR013C, strain ard1, stronger effect = lower value 1.02 | locus YHR027C, strain rpn1, stronger effect = lower value 0.998 | locus YHR030C, strain SLT2, stronger effect = lower value 1.02 | locus YHR079C, strain IRE1 (second series), stronger effect = lower value 0.99 | locus YHR094C, strain hxt1, stronger effect = lower value 0.984 | locus YHR129C, strain ARP1, stronger effect = lower value 1.01 | locus YHR142W, strain chs7, stronger effect = lower value 0.912 | locus YHR200W, strain rpn10, stronger effect = lower value 0.977 | locus YIL066C, strain RNR3, stronger effect = lower value 1 | locus YIL073C, strain SPO22, stronger effect = lower value 0.954 | locus YIL125W, strain kgd1, stronger effect = lower value 0.996 | locus YIR030C, strain dcg1, stronger effect = lower value 0.988 | locus YJL092W, strain hpr5, stronger effect = lower value 0.992 | locus YJL095W, strain BCK1 (second series), stronger effect = lower value 0.97 | locus YJL095W, strain BCK1, stronger effect = lower value 0.983 | locus YJL115W, strain asf1, stronger effect = lower value 1.02 | locus YJL129C, strain trk1, stronger effect = lower value 0.958 | locus YJL134W, strain LCB3, stronger effect = lower value 1.02 | locus YJL154C, strain vps35, stronger effect = lower value 1.01 | locus YJL164C, strain tpk1, stronger effect = lower value 0.935 | locus YJL166W, strain qcr8, stronger effect = lower value 0.974 | locus YJL168C, strain set2, stronger effect = lower value 0.991 | locus YJL187C, strain SWE1 (second series), stronger effect = lower value 1.01 | locus YJR043C, strain POL32, stronger effect = lower value 1
active: locus YBR009C, strain hhf1, stronger effect = lower value 0.904 | locus YDR195W, strain ref2 1.2 [resistant]
